# Laboratory results published in the supplement of paper PMC9177965.
# Experiments:
# [1] = tested on: HT29 RNF43 G659fs (RNF43 659mut, CRISPR-edited); experiment: cell viability activity relative to DMSO (negative = inhibition); higher = more viable cells (less growth inhibition); settings: 5 µM; 96 h
# Method: (§1)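 Broad Repurposing Library primary screen at a single dose of 5 uM. HT29 sg-Ctrl and HT29 RNF43 G659fs CRISPR-edited isogenic cells were seeded at 2500 cells/well in 384-well plates in duplicate and treated for 96 h. Viability was read by CellTiter-Glo and reported as % activity relative to DMSO, with MG132 as the positive control (negative = growth inhibition).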
# [2] = tested on: HT29 sg-Ctrl (RNF43 wildtype); experiment: as above; settings: 5 µM; 96 h
# Method: as §1
Compound,cell viability activity [1] [%],cell viability activity [2] [%]
COc1ccc(S(=O)(=O)Nc2cccnc2Nc2ccc(O)cc2)cc1,-63.9,-55.9
O=c1cc(N2CCOCC2)oc2c(-c3cccc4c3sc3ccccc34)cccc12,-57.6,-57.1
Cc1ccc(-n2nc(C(C)(C)C)cc2NC(=O)NCc2cc(F)ccc2Oc2ccc3c(cnn3CCO)c2)cc1,-36.7,-42.9
CN[C@@H](C)C(=O)N[C@H](C(=O)N1CCC[C@H]1C(=O)N[C@H]1c2ccccc2C[C@H]1OCC#CC#CCO[C@@H]1Cc2ccccc2[C@@H]1NC(=O)[C@@H]1CCCN1C(=O)[C@@H](NC(=O)[C@H](C)NC)C1CCCCC1)C1CCCCC1,-58.1,-77.2
Nc1nccc2c1ncn2C1C=C(CO)C(O)C1O (stereo unspecified),-38.4,-46.7
CCCCc1oc2ccc(NS(C)(=O)=O)cc2c1C(=O)c1ccc(OCCCN(CCCC)CCCC)cc1,-96.2,-91.7
CC(=O)N(O)CCCCCNC(=O)CCC(=O)N(O)CCCCCNC(=O)CCC(=O)N(O)CCCCCN,-56.3,-45
N#Cc1cc2c(OCC(O)CN3CCN(C(c4ccccc4)c4ccccc4)CC3)cccc2[nH]1 (stereo unspecified),-23.9,-20.5
Cc1cc(Nc2cc(N3CCN(C)CC3)nc(Sc3ccc(NC(=O)C4CC4)cc3)n2)n[nH]1,-22.2,-38.2
CN1CCN(S(=O)(=O)c2ccc(-c3cnc(N)c(C(=O)Nc4cccnc4)n3)cc2)CC1,-46.3,-40.9
CN1CCN(Cc2ccc(Nc3ncc(Cl)c(Nc4ccccc4S(=O)(=O)N(C)C)n3)cc2)CC1,-94.8,-96.1
COC(=O)N[C@@H](C)CNc1nccc(-c2cn(C(C)C)nc2-c2cc(Cl)cc(NS(C)(=O)=O)c2F)n1,-69.5,-72.4
Cn1ccc2cc(NC(=O)Nc3cccnc3)ccc21,-29.2,-52
Cc1cc(Nc2nc(N[C@@H](C)c3ncc(F)cn3)ncc2Cl)[nH]n1,-32.8,-31.6
COCCOC(=O)C1=C(C)NC(C)=C(C(=O)OC/C=C/c2ccccc2)C1c1cccc([N+](=O)[O-])c1 (stereo unspecified),-57.6,-50.7
Cc1nc(N)sc1-c1ccnc(Nc2ccc(N3CCOCC3)cc2)n1,-59.7,-59.8
Cc1cc(O)c(-c2ccc([C@@H](C)CN)cc2)c2c1[nH]c(=O)c1sccc12,-92.6,-92.7
CCS(=O)(=O)Nc1ccc2[nH]c(O)c(C(=Nc3ccc(CN4CCCCC4)cc3)c3ccccc3)c2c1,-77.1,-75.4
O=C(O)c1ccc(-n2nc(-c3ccccc3O)nc2-c2ccccc2O)cc1,-27.9,-27.1

Compound,cell viability activity [1] [%],cell viability activity [2] [%]
Cc1ccccc1N(C)C(=O)c1ccc([S+]([O-])c2nccs2)c([N+](=O)[O-])c1 (stereo unspecified),-49.2,-22.7
CN1CCN(c2ccc(OC(F)(F)F)c(Nc3ncc4c(n3)-c3c(c(C(N)=O)nn3CCO)CC4)c2)CC1,-69,-82.8
CS(=O)(=O)N1CCc2c(-c3cnc(N)nc3)nc(N3CCOCC3)nc21,-53.1,-25.2
COc1ccc(C[C@H](NC(=O)[C@H](C)NC(=O)CN2CCOCC2)C(=O)N[C@@H](Cc2ccccc2)C(=O)[C@@]2(C)CO2)cc1,-95.4,-94.4
OCCn1cc(-c2ccc3c(c2)CC/C3=N\O)c(-c2ccncc2)n1,-29.3,-39.2
Cc1cc(I)ccc1Nc1c(C(=O)NOCC2CC2)cc(F)c(F)c1F,-65.5,-71.6
Clc1ccccc1CNCC1CCC(CNCc2ccccc2Cl)CC1 (stereo unspecified),-26.3,-19.9
COC[C@H](C)NC1CCC(Nc2cc(-c3cccc(NCC4(C#N)CCOCC4)n3)c(Cl)cn2)CC1 (stereo partly specified),-67.4,-89.4
O=C(NC1CCN(CCCCC2(C(=O)NCC(F)(F)F)c3ccccc3-c3ccccc32)CC1)c1ccccc1-c1ccc(C(F)(F)F)cc1,-95.7,-92.3
C=CCCCCCCCCC(=O)O,-66.5,-72
Cc1ccc([N+](=O)[O-])cc1S(=O)(=O)N(C)/N=C/c1cnc2ccc(Br)cn12,-88.7,-94.4
Cn1nccc1Nc1nccc(-c2ccn([C@H](CO)c3ccc(Cl)c(F)c3)c(=O)c2)n1,-54.6,-52.1
N#CC1(c2ccc(NC(=O)c3cccnc3NCc3ccncc3)cc2)CCCC1,-45.5,-22.7
CCn1c(=O)c(-c2cc[nH]n2)cc2c(C)nc(N)nc21,-54.4,-42.2
Cc1ccc(C(=O)Nc2ccc(Oc3cc4cnn(C)c4cc3-c3cn[nH]c3)c(F)c2)c(=O)n1-c1ccc(F)cc1,-41.5,-29
COCC[n+]1c2c(n(Cc3cnccn3)c1C)C(=O)c1ccccc1C2=O,-96.6,-95.6
COc1cc(C(=O)NC2CCN(C)CC2)c(F)cc1Nc1ncc2c(n1)N(C1CCCC1)CC(F)(F)C(=O)N2C,-65.9,-68.1
Cc1ccc(C)c(OCCCC(C)(C)C(=O)O)c1,-30,-39.7
CC(C)(C#N)c1ccc(N2C(=O)OCc3cnc4ccc(-c5cnc6ccccc6c5)cc4c32)cc1,-30.7,-20
